SENP6 block: blocks the human protease SENP6; AID 2599; inhibition, % at 10 µM; 330,000 compounds, 1.8% hits; Recombinant SENP6 catalytic domain, aminoluciferin luminescence; Q9GZR1;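 active = inhibition above about 50% at the single tested dose, limit read from the data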;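 note: plate controls were DMSO wells with enzyme for no effect and DMSO wells lacking enzyme for full effect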
C8 TRAIL sens: sensitizes caspase-8 expressing cells to TRAIL | NB7+C8 cells + TRAIL, ATPlite viability luminescence | inhibition (viability loss, TRAIL sensitization), % at 10 µM | 360,000 compounds, 1% hits | AID 624354;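 active = compounds causing at least 50% loss of cell viability in the single-dose screen, relative to plate controls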
SENP8 block-1: inhibitors of human SENP8 protease; 330,000 compounds, 1.2% hits; AID 2540; purified SENP8, Z-RLRGG-aminoluciferin cleavage, luminescence; Q96LD8; inhibition, % at 10 µM; in the data active = inhibition above about 50%
SENP8 block-2: blocks human SENP8 cleavage of Nedd8 substrate | Q96LD8 | recombinant SENP8, Nedd8 substrate fluorescence | inhibition, % at 20 µM | 360,000 compounds, 0.64% hits | AID 602440; in the data active = inhibition mostly above about 40%, no sharp cut-off; inactive = mostly below about 27%
SENP7 block: blocks the human protease SENP7 | recombinant SENP7, Z-RLRGG-aminoluciferin luminescence, 40 min | inhibition, % at 5 µM | 330,000 compounds, 1.5% hits;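 active = inhibition above about 50% at the single test dose, limit read from the data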;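 note: plate controls were DMSO with enzyme for no effect and no enzyme buffer wells for full effect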
Target sequence (Q9BQF6 706-1050 limits assumed): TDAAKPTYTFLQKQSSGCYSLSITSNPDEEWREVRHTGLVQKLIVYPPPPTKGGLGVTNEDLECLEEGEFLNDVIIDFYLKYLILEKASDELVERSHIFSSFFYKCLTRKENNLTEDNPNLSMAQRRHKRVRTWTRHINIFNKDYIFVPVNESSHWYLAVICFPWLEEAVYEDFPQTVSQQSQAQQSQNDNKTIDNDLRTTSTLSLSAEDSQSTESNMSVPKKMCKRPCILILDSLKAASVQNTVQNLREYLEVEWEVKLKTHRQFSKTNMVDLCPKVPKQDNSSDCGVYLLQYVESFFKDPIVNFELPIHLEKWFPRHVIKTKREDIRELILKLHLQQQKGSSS
PPC-1+TRAIL kill: PPC-1 cancer cell killing with TRAIL present | 220,000 compounds, 0.41% hits | cell killing (% activity), % at 4 µM or 5 µM | PPC-1 cells + TRAIL, ATPLite viability luminescence;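 active = cell killing above 50% in the first pass at 4 µM, then a duplicate retest at 5 µM averaging 50% or more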;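 note: plate controls were cells with TRAIL plus DMSO for no effect and medium-only wells lacking cells for full effect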
SENP8 confirm: confirmation of human SENP8 protease inhibitors; shares compounds with SENP7 block; Recombinant SENP8, Z-RLRGG-aminoluciferin luminescence, 60 min; inhibition, % at 12.5 µM; 6,200 compounds, 40% hits;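 active = mean inhibition across replicates above about 50%, limit read from the data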
SENP6 conf: confirmation of human SENP6 protease inhibitors. shares compounds with SENP7 block. AID 488915. recombinant SENP6, Z-RLRGG-aminoluciferin luminescence. inhibition, % at 12.5 µM. 6,200 compounds, 58% hits
SENP7 confirm: human SENP7 inhibition, confirmed; recombinant SENP7, Z-RLRGG-aminoluciferin luminescence, 40 min; shares compounds with SENP7 block; inhibition, % at 12.5 µM; AID 488917; 6,200 compounds, 69% hits
Casp3 select: inhibits human caspase-3 in SENP selectivity test; shares compounds with SENP7 block; purified caspase-3, Z-DEVD-aminoluciferin luminescence, 60 min; inhibition, % at 12.5 µM; 6,200 compounds, 60% hits; AID 488918;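 active = mean inhibition above about 50%, limit read from the data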;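 note: plate controls were enzyme with DMSO for no effect and wells without caspase-3 for full effect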
Target sequence (P42574 28-227 limits assumed): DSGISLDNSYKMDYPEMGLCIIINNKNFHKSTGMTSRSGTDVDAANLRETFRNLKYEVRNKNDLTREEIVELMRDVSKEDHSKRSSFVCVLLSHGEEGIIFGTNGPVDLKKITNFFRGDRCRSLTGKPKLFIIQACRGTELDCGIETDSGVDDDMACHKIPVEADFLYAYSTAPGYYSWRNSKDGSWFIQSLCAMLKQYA
SENP luc ctr: counter-screen for SENP inhibitors: luminescence interference. shares compounds with SENP7 block. Pre-incubated SENP8/Z-RLRGG-aminoluciferin, luciferase luminescence interference. inhibition, % at 12.5 µM. 6,200 compounds, 39% hits;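 active = mean inhibition above about 50% when retested at one dose, limit read from the data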;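 note: plate controls were DMSO wells with completed reaction for no effect and substrate without enzyme for full effect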
* marks the source's active call; other numbers are inactive results; i = inactive; . = no result shown. Only some compounds are listed: those with a hit (about 3% of all), similar ones and a draw of the others.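 Rule for the calls, unless noted: active = mean inhibition above about 50% in the one-dose retest (limit read from the data); inactive = the rest.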

SMILES	SENP6 block	C8 TRAIL sens	SENP8 block-1	SENP8 block-2	SENP7 block	PPC-1+TRAIL kill	SENP8 confirm	SENP6 conf	SENP7 confirm	Casp3 select	SENP luc ctr
O=C1N(c2ccccc2)CCN1c1ccccc1	83*	64*	70*	22	89*	.	25	10	-6	-2	0
O=C(N/N=C/c1ccc(N2CCOCC2)s1)c1ccc(O)cc1	.	-1	.	i	.	.	.	.	.	.	.
COc1ccc(OC)c(-c2nn(-c3ccccc3)cc2C(=O)NCC(c2ccco2)N2CCCC2)c1 (centres undefined)	-1	-1	0	-17	3	.	.	.	.	.	.
O=C1c2ccccc2C(=O)C1(CO)c1ccc(OC(F)F)cc1	94*	79*	94*	12	3	.	4	98*	103*	96*	57*
CN(C)c1ccc(N=Nc2ccccc2Br)cc1	96*	55*	93*	35	99*	.	87*	94*	91*	90*	57*
COc1ccc(Br)cc1-c1noc(-c2ccccc2F)n1	-23	7	-12	21	6	11	.	.	.	.	.
Cc1ccc(NC2Sc3ccccc3NC2=O)cc1 (centres undefined)	77*	16	53*	9	30	24	53*	41	68*	57*	55*
CCOC(=O)C(Cc1ccc(O)cc1)NC(=O)c1cc2c(cn1)[nH]c1ccccc12 (centres undefined)	.	4	.	-140	.	.	.	.	.	.	.
Cc1cc(C)c2cccc(N)c2n1	71*	-2	2	-6	7	10	-22	-18	-7	-6	-5
N#CC(c1ccccc1)c1ccc([N+](=O)[O-])cc1 (centres undefined)	.	-2	.	1	.	.	.	.	.	.	.
O=C(Nc1ccncc1)c1ccc(F)cc1	-5	-15	2	18	8	4	.	.	.	.	.
CCOC(=O)c1ccc(NS(=O)(=O)c2ccc3oc(=O)[nH]c3c2)cc1	-11	-9	-2	9	-2	.	.	.	.	.	.
Nc1c(C(=O)Nc2cccc(C(=O)O)c2)sc2nc3c(cc12)CCCC3	71*	82*	47	-294	25	.	74*	68*	88*	18	43
COc1ccccc1C(=O)O/N=C(\N)c1ccccn1	53*	26	38	15	9	34	41	30	58*	74*	54*
Cc1cccc(C(=O)Nc2nc3ccc(S(C)(=O)=O)cc3s2)c1	75*	27	63*	-81	74*	.	7	42	88*	78*	-2
COc1ccc(-n2cc3ccc([N+](=O)[O-])cc3n2)cc1	78*	10	78*	9	87*	.	47	51*	72*	59*	31
C/C(=N\NC(=O)c1cccc(F)c1)c1cccc(NC(=O)c2ccc(F)cc2)c1	-3	21	-2	7	2	23	.	.	.	.	.
Cc1ccccc1-c1nnc(-c2ccc(Cl)cc2)o1	10	-8	58*	17	75*	21	20	17	23	13	-3
CCOC(=O)c1ccc(Nc2ncccc2[N+](=O)[O-])cc1	24	8	34	40	83*	15	32	39	48	57*	6
Oc1ccc(N=Nc2n[nH]c(-c3ccc(Br)cc3)n2)cc1	.	-2	.	24	.	-2	.	.	.	.	.
COc1ccc(S(N)(=O)=O)cc1C(=O)OCC(=O)Nc1sccc1C#N	-11	-2	-20	-5	-5	.	.	.	.	.	.
CCCc1cc(C(=O)Nc2cccc(Cl)c2)no1	98*	-1	90*	5	93*	26	94*	96*	102*	92*	90*
CSc1ccc(C2N=C(c3ccccc3)NO2)cc1 (centres undefined)	61*	11	45	-100	11	.	20	7	34	11	18
Cc1ccc(NC(=O)C(=O)c2c[nH]c3ccccc23)cc1	66*	30	47	16	70*	.	52*	49	87*	45	11
COC(=O)c1nn(-c2ccc3c(c2)CCN3C(C)=O)cc1O	91*	81*	75*	-293	85*	76*	-5	82*	97*	96*	84*
SMILES	SENP6 block	C8 TRAIL sens	SENP8 block-1	SENP8 block-2	SENP7 block	PPC-1+TRAIL kill	SENP8 confirm	SENP6 conf	SENP7 confirm	Casp3 select	SENP luc ctr
Cn1ccsc1=NC(=O)c1ccc(OC(F)(F)F)cc1	63*	14	51*	-65	61*	.	56*	58*	88*	62*	66*
Cc1occc1C(=O)N/N=C/c1ccc(N(C)C)cc1	96*	31	96*	-450	98*	18	11	100*	104*	99*	98*
O=C(O)c1ccccc1Nc1ccc(OC(F)F)cc1	10	-6	55*	15	21	16	61*	60*	80*	66*	74*
CCCCSc1nnc(-c2cc3c(C(F)(F)F)nn(C)c3s2)n1C	-26	-10	-7	-63	-10	9	.	.	.	.	.
CCN(CC)CCNc1ccc(CO)c2sc3ccccc3c(=O)c12	15	12	8	15	6	25	.	.	.	.	.
Cc1csc(NC(=O)COc2ccc3c(c2)CCC3)n1	82*	19	74*	6	84*	.	81*	80*	96*	80*	46
COC(=O)c1ccc(NC(=O)c2nc(S(=O)(=O)Cc3cccc(C)c3)ncc2Cl)cc1	-20	43	-14	10	-11	.	.	.	.	.	.
Cc1cc(=O)[nH]c(SCC(=O)c2ccccc2)c1C#N	74*	-4	60*	26	26	17	72*	74*	94*	82*	79*
C[n+]1ccc2[nH]c3ccccc3c2c1	.	0	.	-41	.	.	.	.	.	.	.
O=C1OC(Nc2ccc3ncccc3c2)c2ccccc21 (centres undefined)	72*	1	39	-210	-16	5	4	1	1	2	0
CCc1nc2c(OCC3COc4ccccc4O3)cccn2c1N(C)C(=O)c1ccc(OC)cc1 (centres undefined)	.	2	.	14	.	.	.	.	.	.	.
Cc1noc(C)c1C(=O)N(CC(=O)Nc1ccc(Cl)c(C(F)(F)F)c1)Cc1ccco1	10	-2	2	12	8	.	.	.	.	.	.
